Assay results as given in article PMC7155171, “Probing the Open Global Health Chemical Diversity Library for Multistage-Active Starting Points for Next-Generation Antimalarials” (ACS Infectious Diseases, 2020).
In all, about 68,000 compounds were measured (“% viability”: median about 1.1, lowest 2% from about 0.96 on). What follows is part of a selection rich in the lowest values, with near analogues and random picks from the rest. The numbers are fractions of the control, whatever unit the source prints.

The compounds below were run on P. falciparum (NF54) stage V gametocytes. Conditions: primary screen, n=2, fraction of DMSO control; 72 h, 2 µM; inhibitor.
Design: Mature stage V gametocyte viability, MitoTracker Red CMXRos high-content imaging

| Structure (SMILES) | % viability |
| --- | --- |
| O=C(CNC(=O)N1CCc2c([nH]c3ccc(Cl)cc23)C1)N1CCOCC1 [DDD01035668] | 1.056% |
| CN(CCCc1ccccc1)C(=O)CCC1=NC(=C2N=CN=N2)NO1 [DDD01062165] | 0.9845% |
| CCc1c(C)[nH]c2cc(C3CCN(Cc4cccc(F)c4)C3)nn2c1=O (stereo not shown) [DDD01060569] | 1.163% |
| Cc1nsc(N2CCCN(CC(=O)N(C)C3CC3)CC2)n1 [DDD01066804] | 1.153% |
| Fc1cccc(C2=NN=CC2=C2NC(CN3CCOCC3)=NO2)c1 [DDD01244908] | 1.1236% |
| Cc1nnsc1C(=O)N1CCCCC1c1cc2[nH]c(C)c(C)c(=O)n2n1 (stereo not shown) [DDD01059036] | 1.123% |
| CCc1nn(C)c(N)c1-c1ccc2c(c1)OCO2 [DDD01074639] | 1.278% |
| Cc1[nH]c2cc(C3CCN(Cc4ccccc4F)C3)nn2c(=O)c1C (stereo not shown) [DDD01060615] | 0.9944% |
| Cc1ccc(S(=O)(=O)Cc2noc([C@@H]3C[C@@H](O)CN3C(C)C)n2)cc1 [DDD01025534] | 1.063% |
| CCC(=O)Nc1[nH]nc2c1c(C)nn2Cc1cccc(OC)c1 [DDD01063148] | 1.182% |
| CCc1c(C)nn2c(=O)cc(C3CCN(C(=O)c4ccn(C)n4)C3)[nH]c12 (stereo not shown) [DDD01056907] | 1.06% |
| COc1cc2c(cc1-c1nc3c[nH]n(C(C)C(C)C)c-3n1)OCO2 (stereo not shown) [DDD01255421] | 1.199% |
| Cc1ncc(CN2CCc3c([nH]c4cc(C5CC5)nn4c3=O)C2)n1C [DDD01058398] | 1.038% |
| CCc1c(C)[nH]c2cc(C3CCN(Cc4ccccc4F)C3)nn2c1=O (stereo not shown) [DDD01270117] | 0.9474% |
| CCc1c(C)nn2c(=O)cc(C3CCN(C(=O)c4cnn(C)c4)C3)[nH]c12 (stereo not shown) [DDD01056908] | 1.149% |
| CCC(CO)N(Cc1cccnc1)C(=O)c1ccc(C(F)(F)F)nc1O (stereo not shown) [DDD01253913] | 1.193% |
| CCc1c(C)[nH]c2cc(C3CCN(CCc4ccccc4)C3)nn2c1=O (stereo not shown) [DDD01060567] | 1.041% |
| Cc1[nH]n(C2CCS(=O)(=O)C2)c(=O)c1Cc1ccccc1 (stereo not shown) [DDD01026976] | 1.15% |
| CCc1nn2c(N)c(C#N)nnc2c1-c1ccc(OC)cc1 [DDD01035159] | 1.1% |
| Cn1nc(C2CCC2)c(-c2ccc3c(c2)OCO3)c1N [DDD01074643] | 1.107% |
| CCCn1ncc(-c2nc3c[nH]n(CC)c-3n2)c1C [DDD01252709] | 1.088% |
| CCc1cc(=O)n2nc(C3CCN(C(=O)c4cccnc4)CC3)cc2[nH]1 [DDD01057176] | 1.192% |
